High-throughput results as filed in PubChem.
Only some compounds are listed: those with a hit (about 12% of all), similar ones and a draw of the others.
Sfp inh: blocks B. subtilis Sfp PPTase activity; Potency, µM, inactives show largest response in the series, negative = inhibition, usual class: inhibitors; 310,000 tested, 3.5% active; Q9F4F7; Biochemical Sfp PPTase activity, qHTS; AID 1490;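 also: the enzyme is Sfp with the accession as filed and its product quenches rhodamine fluorescence; 0% = enzyme reaction without inhibitor and -100% = no enzyme wells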
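Compounds were incubated with enzyme (final 15 nM) for 15 min at room temperature before substrate addition started the reaction. Fluorescence at 525 nm excitation, 598 nm emission was recorded immediately and after 30 minutes.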
HP1b chromo inh: inhibitors of HP1-beta chromodomain binding to methylated histone tails; P83916; 390,000 tested, 0.56% active; Potency, µM (top dose mostly 114 µM), without a hit: at the top dose activity change, negative = inhibition, hits mostly inhibitors; AlphaScreen HP1-beta / biotin-H3K9me3 peptide binding; also: nearly all actives have a fitted effect of over 70% in size
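AlphaScreen: HP1-beta (50 nM) preformed 30 min with biotin-H3(1-18)K9me3 peptide (50 nM) in PBS pH 7.4, 0.01% Tween-20. Compound added for 30 min at RT, then streptavidin donor/nickel chelate acceptor beads (10 ug/mL) for 30 min.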
L3MBTL1 inh: blocks human L3MBTL1; 230,000 tested, 0.66% active; AID 485360; Q9Y468; AlphaScreen L3MBTL1–H3K9me1 peptide binding; Potency, µM (top dose mostly 57.1 µM), without a hit: at the highest dose activity, negative = inhibition, actives largely listed as inhibitors; also: % is scaled to controls: 0 for no effect and ±100 for the full control effect; nearly all actives have a fitted effect of over 60% in size
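AlphaScreen proximity signal between nickel-chelate acceptor and streptavidin donor beads (final 10 ug/mL) reports binding of 50 nM L3MBTL1 to 75 nM biotin-H3 K9me1 peptide; complex incubated with compounds 30 min at room temperature; cefsulodin titration as control.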
BAZ2B block: blocks human BAZ2B. AID 504333. Potency, µM (highest dose often 114 µM), for inactives: at the highest dose activity change, negative = inhibition, actives largely listed as inhibitors. AlphaScreen BAZ2B-H3K14Ac peptide displacement. 360,000 tested, 4.4% active. Q9UIF8; also: % is scaled to controls: 0 for no effect and ±100 for the full control effect; nearly all actives have a fitted effect of over 60% in size
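Compounds, titrated to a top concentration of 110 uM, were incubated 30 min at room temperature with preformed BAZ2B/acetyl-K14 H3 peptide complex (50 nM each). Proximity signal was measured by AlphaScreen after 20 min with beads.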
G9a inh: blocks human histone lysine methyltransferase G9a | Potency, µM (titrated, usually from 102 µM), without a hit: at the top dose activity, negative = inhibition, most hits filed as inhibitors | 350,000 tested, 8.8% active | G9a H3K9 monomethylation, AlphaScreen, 2 h | AID 504332 | Q96KQ7; also: % is scaled to controls: 0 for no effect and ±100 for the full control effect; nearly all actives have a fitted effect of over 75% in size
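Chemiluminescent proximity detection of H3K9 monomethylation, read after 10 min bead incubation in the dark. Reaction: 20 nM G9a, 500 nM biotin-H3K9 peptide, 20 uM SAM cofactor, 2 h, room temperature, following 15 min enzyme-compound preincubation.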
JMJD2A Tudor: JMJD2A Tudor domain (human) inhibition | AID 504339 | O75164 | 390,000 tested, 4.4% active | AlphaScreen JMJD2A-Tudor / H3K4me3 peptide binding | Potency, µM (titrated, usually from 114 µM), without a hit: top-dose activity change, negative = inhibition, usual class: inhibitors; also: % is scaled to controls: 0 for no effect and ±100 for the full control effect; nearly all actives have a fitted effect of over 50% in size
Target sequence (O75164 whole entry, looked up, the tested form may be a part): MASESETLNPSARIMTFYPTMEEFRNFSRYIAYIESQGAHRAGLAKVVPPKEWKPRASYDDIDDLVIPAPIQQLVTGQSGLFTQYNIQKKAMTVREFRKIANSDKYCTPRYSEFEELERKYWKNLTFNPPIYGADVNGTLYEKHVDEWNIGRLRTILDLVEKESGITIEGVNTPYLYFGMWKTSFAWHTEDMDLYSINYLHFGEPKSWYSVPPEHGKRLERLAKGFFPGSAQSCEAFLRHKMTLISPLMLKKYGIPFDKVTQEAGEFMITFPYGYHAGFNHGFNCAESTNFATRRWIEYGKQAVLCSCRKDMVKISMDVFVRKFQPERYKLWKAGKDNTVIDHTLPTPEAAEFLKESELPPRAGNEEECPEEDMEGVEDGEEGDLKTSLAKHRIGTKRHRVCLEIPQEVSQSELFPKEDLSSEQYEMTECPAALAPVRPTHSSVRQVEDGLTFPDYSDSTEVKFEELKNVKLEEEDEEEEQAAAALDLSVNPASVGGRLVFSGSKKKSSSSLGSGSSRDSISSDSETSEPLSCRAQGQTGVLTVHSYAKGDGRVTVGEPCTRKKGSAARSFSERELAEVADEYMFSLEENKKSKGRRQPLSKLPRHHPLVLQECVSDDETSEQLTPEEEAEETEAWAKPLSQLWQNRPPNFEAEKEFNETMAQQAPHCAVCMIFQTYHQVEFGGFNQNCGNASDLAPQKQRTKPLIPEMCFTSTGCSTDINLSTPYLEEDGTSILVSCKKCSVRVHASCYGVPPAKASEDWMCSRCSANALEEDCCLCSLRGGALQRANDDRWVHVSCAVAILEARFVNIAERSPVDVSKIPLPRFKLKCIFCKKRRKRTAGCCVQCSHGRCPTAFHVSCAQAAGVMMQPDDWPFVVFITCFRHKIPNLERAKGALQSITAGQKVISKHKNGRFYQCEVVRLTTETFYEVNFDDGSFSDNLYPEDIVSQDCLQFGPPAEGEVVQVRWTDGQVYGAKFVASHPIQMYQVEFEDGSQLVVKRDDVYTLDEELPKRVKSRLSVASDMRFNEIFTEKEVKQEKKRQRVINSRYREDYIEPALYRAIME
An asterisk follows results filed as active; ? = inconclusive; · = not tested or not shown; [ ] = remark or other dose. Calls follow the shape of the dose curve; as a rule, active = well fitted curve in the direction sought with a large enough effect; inconclusive = small, poorly fitted or top-dose-only effect, or another doubt; inactive = no such curve, though single readings can be large; an effect the other way counts as inactive or inconclusive. Potency is read from the fitted curve at half-maximal effect.

SMILES	Sfp inh	HP1b chromo inh	L3MBTL1 inh	BAZ2B block	G9a inh	JMJD2A Tudor
Cc1ccc2ccc(C(Nc3ccccn3)c3ccccc3)c(O)c2n1 (configuration not stated)	11%	4%	-12%	?	14µM*	?
Cc1ccc(-n2c(C)cc(C(=O)OCC(=O)N3CCOCC3)c2C)cc1	·	?	-4%	·	·	-21%
CCOC(=O)CSc1nnc(NC(=O)c2cc([N+](=O)[O-])cc([N+](=O)[O-])c2)s1	-5%	31%	-2%	-10%	25µM*	?
Cc1cccc(C)c1NC(=O)CCS(=O)(=O)c1ccc2c(c1)n(C)c(=O)c(=O)n2C	·	73%	·	?	0%[59 µM]	-13%
CC(/C=C/c1ccccc1)=N\Nc1ccccc1[N+](=O)[O-]	-5%	4µM*	-4%	2.2µM*	0.89µM*	10µM*
CCN(CC(=O)Nc1ccc(N2CCOCC2)cc1)Cc1nc2ccccc2c(=O)[nH]1	?	43%	-1%	-13%[57.1 µM]	-50%	-26%
Oc1ccccc1C1Nc2cccc3cccc(c23)N1	22µM*	?	?	35µM*	-118%[59 µM]	-19%[11.4 µM]
COC(=O)[C@@]12CCCN1[C@H](c1ccc(-c3ccc(F)cc3)cc1)[C@H]1C(=O)N(C)C(=O)[C@H]12	·	33%	18%	71µM*	-3%[2.33 µM]	-28%
CC(=O)c1c(-c2ccccc2)[nH]c2ccccc12	14%	47%	-9%[2.29 µM]	-5%	0%[0.501 µM]	-6%
CCC(=O)Nc1ccc(-c2nnc(SCC(=O)Nc3nccs3)n2C)cc1	8%	27%	6%	-5%	40µM*	89µM*
O=C(CN1CCN(CCN2C(=O)c3cccc4cccc(c34)C2=O)CC1)c1ccc(Cl)cc1	-11%	·	-16%	-34%	7.9µM*	·
CCOc1ccccc1N1C(=O)c2ccccc2N/C1=C\N1CCN(C(=O)c2ccco2)CC1	·	69%	·	·	·	-13%
CC1(C)Cc2c(C#N)c(NCCN3CCOCC3)nc(-c3ccco3)c2CO1	-21%	27%	-1%	·	-12%[59 µM]	-9%
Cc1ccc(S(=O)(=O)N(C)CCCC(=O)Nc2ccc(F)cc2)cc1	14%	38%	·	·	-28%	-11%
O=C1CCc2cc(S(=O)(=O)Nc3ccc4c(c3)CCC4)ccc2N1	·	·	·	·	·	-11%
N/C(=N\OC(=O)c1ccccc1[N+](=O)[O-])c1ccccn1	-1%	9%	·	-31%	3.2µM*	-20%[57.1 µM]
COc1ccc(C(c2c(N)[nH]c(=S)[nH]c2=O)c2c(N)[nH]c(=S)[nH]c2=O)cc1	79µM*	27%	·	-6%	·	?
CCOC(=O)C1CCCN(Cc2ccc(OC)cc2OC)C1 (configuration not stated)	-10%	?	8%	-32%	-21%[59 µM]	1.3µM*
CN(Cc1ccccc1)c1nc2c(c(=O)[nH]c(=O)n2C)n1C	21%	15%	-2%	-5%	3%[59 µM]	-20%
CCOCCCNC(=O)c1ccc2c(=O)n(CCc3ccccc3)c(=O)[nH]c2c1	·	30%	·	1%	0%[59 µM]	3%
C=CC[C@@H]1/C=C(\C)C[C@H](C)C[C@H](OC)[C@H]2O[C@@](O)(C(=O)C(=O)N3CCCC[C@H]3C(=O)O[C@H](/C(C)=C/[C@@H]3CC[C@@H](O)[C@H](OC)C3)[C@H](C)[C@@H](O)CC1=O)[C@H](C)C[C@@H]2OC	11%	·	·	·	-33%[12.7 µM]	·
CCCn1c(SC2C(=O)CC(C)(C)CC2=O)nc2c1c(=O)n(C)c(=O)n2C	-13%	73%	7%	?	56µM*	-5%
CC(C)C[C@@H](CC(=O)N[C@@H](CCCN)CC(=O)N[C@@H]1CCNC[C@H]1C(=O)N[C@H](CC(=O)N[C@@H](CCC(=O)O)CC(=O)O)CC(C)C)NC(=O)[C@@H]1CNCC[C@H]1N	-17%	·	·	·	·	·
CNC(=O)c1[nH]cnc1C(=O)Nc1ccccn1	0%	-2%	4%	56µM*	·	?
Cc1ccc(-c2nc3ccccc3nc2NN)cc1	14µM*	20%	9%	-17%	35µM*	-30%
SMILES	Sfp inh	HP1b chromo inh	L3MBTL1 inh	BAZ2B block	G9a inh	JMJD2A Tudor
COc1cc2ccc(=O)oc2c(O)c1OCC=C(C)C	-2%	-11%	-3%	-33%	11µM*	?
COc1cccc(C(=O)Nc2nc3c(s2)CCCC3)c1	·	-13%	·	?	10µM*	?
CCCCNc1c(-c2ccc(OC)c(Sc3ccc(OC)cc3)c2)nc2ccccn12	·	-16%	-18%	40µM*	-3%[12.7 µM]	45µM*
O=C(Nc1c(Cl)cc([N+](=O)[O-])cc1Cl)c1cc(Cl)cc(Cl)c1O	·	-6%	·	·	·	?
Nc1ccc(Oc2ccccc2-c2ccccc2)cc1	·	?	·	·	·	50µM*
O=S(=O)(Nc1ccc2nc(C(F)(F)F)[nH]c2c1)c1ccccc1	10%	37%	2%	2%	-1%	-13%
O=c1c(-c2ccc(O)cc2)coc2cc(O[C@@H]3O[C@H](CO)[C@H](O)[C@H](O)[C@H]3O)ccc12	6%	·	·	·	·	·
